Values joined by “and” are separate entries in the source; they are usually repeats but may differ in a detail not shown here. Equal entries are not always repeated.
Target: C-X-C chemokine receptor type 6 (Homo sapiens) (UniProt O00574)
Test: antagonism of CXCR6 versus CXCR5 signaling – cell-based, CHO-K1 PathHunter beta-arrestin, luminescence, set 4, selectivity assay for CXCR6 antagonist project, profiling panel (AID 651919)
Settings: run 1, at 79 µM (top of the series)

C-X-C chemokine receptor type 6 (Homo sapiens), sequence (O00574 whole entry, looked up): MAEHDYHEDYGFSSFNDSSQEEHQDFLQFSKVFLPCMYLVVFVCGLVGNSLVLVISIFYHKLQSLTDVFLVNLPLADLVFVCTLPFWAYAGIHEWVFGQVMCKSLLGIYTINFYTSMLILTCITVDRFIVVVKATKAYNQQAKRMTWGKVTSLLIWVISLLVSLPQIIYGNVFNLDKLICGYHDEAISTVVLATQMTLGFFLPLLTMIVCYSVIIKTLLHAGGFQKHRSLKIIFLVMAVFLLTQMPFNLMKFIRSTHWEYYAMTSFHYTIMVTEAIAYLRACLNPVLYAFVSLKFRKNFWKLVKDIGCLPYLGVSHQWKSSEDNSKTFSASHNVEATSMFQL

First: COc1cc(C(=O)NC2CC3CCCC(C2)N3CC(=O)Nc2ccc(C)cc2)cc(OC)c1OC (centres undefined)
Second: COc1cc(C(=O)NC2CC3CCCC(C2)N3CC(=O)Nc2ccc(F)cc2)cc(OC)c1OC (centres undefined)
The inhibition of the first is lower: 79% for the first, 84.8% for the second.

First: COc1cccc(C(=O)NC2CC3CCCC(C2)N3CC(=O)Nc2ccc(F)cc2)c1 (centres undefined)
Second: COc1cccc(C(=O)NC2CC3CCCC(C2)N3CC(=O)Nc2ccc(Cl)cc2)c1 (centres undefined)
The inhibition of the first is lower: -1.02% for the first, 1.72% for the second.

First: COc1cc(OC)cc(C(=O)NC2CC3CCCC(C2)N3CC(=O)Nc2ccc(Cl)cc2)c1 (centres undefined)
Second: COc1cc(OC)cc(C(=O)NC2CC3CCCC(C2)N3CC(=O)Nc2ccc(C)cc2)c1 (centres undefined)
The inhibition of the first is lower: 5.14% for the first, 10.9% for the second.

First: O=C(CN1C2CCCC1CC(NC(=O)c1ccc3c(c1)OCO3)C2)Nc1ccc(Cl)cc1 (centres undefined)
Second: Cc1ccc(NC(=O)CN2C3CCCC2CC(NC(=O)c2ccc4c(c2)OCO4)C3)cc1 (centres undefined)
The inhibition of the first is lower: 3.65% for the first, 11.9% for the second.

First: COc1ccc(NC(=O)CN2C3CCCC2CC(NC(=O)c2cc(OC)cc(OC)c2)C3)cc1 (centres undefined)
Second: COc1cc(OC)cc(C(=O)NC2CC3CCCC(C2)N3CC(=O)Nc2ccc(F)cc2)c1 (centres undefined)
The inhibition of the first is higher: 11.5% for the first, 7.92% for the second.

Going from `COc1cc(C(=O)NC2CC3CCCC(C2)N3CC(=O)Nc2ccc(Cl)cc2)cc(OC)c1OC` (centres undefined) to `COc1ccc(NC(=O)CN2C3CCCC2CC(NC(=O)c2cc(OC)c(OC)c(OC)c2)C3)cc1` (centres undefined), the inhibition falls from 88.2% to 66.4%.

First: COc1ccc(C(=O)NC2CC3CCCC(C2)N3CC(=O)Nc2ccc(F)cc2)cc1OC (centres undefined)
Second: COc1ccc(C(=O)NC2CC3CCCC(C2)N3CC(=O)Nc2ccc(Cl)cc2)cc1OC (centres undefined)
The inhibition of the first is higher: 15% for the first, 9.09% for the second.

Going from `COc1ccc(CN2C3CCCC2CC(NC(=O)c2cc(OC)c(OC)c(OC)c2)C3)cc1` (centres undefined) to `COc1ccccc1NC(=O)CN1C2CCCC1CC(NC(=O)c1cc(OC)c(OC)c(OC)c1)C2` (centres undefined), the inhibition rises from 57.9% to 97.4%.

Going from `COc1ccc(C(=O)NC2CC3CCCC(C2)N3CC(=O)Nc2ccc(Cl)cc2)cc1` (centres undefined) to `COc1ccc(C(=O)NC2CC3CCCC(C2)N3CC(=O)Nc2ccc(C)cc2)cc1` (centres undefined), the inhibition rises from -4.29% to 13.2%.

Going from `COc1ccc(NC(=O)CN2C3CCCC2CC(NC(=O)c2cccc(OC)c2)C3)cc1` (centres undefined) to `COc1cccc(C(=O)NC2CC3CCCC(C2)N3CC(=O)Nc2ccc(C)cc2)c1` (centres undefined), the inhibition rises from 0.669% to 16.6%.

Going from `O=C(CN1C2CCCC1CC(NC(=O)c1ccc3c(c1)OCO3)C2)Nc1ccccc1` (centres undefined) to `O=C(CN1C2CCCC1CC(NC(=O)c1ccc3c(c1)OCO3)C2)Nc1ccc(F)cc1` (centres undefined), the inhibition falls from 12.3% to -0.62%.

Going from `COc1ccc(C(=O)NC2CC3CCCC(C2)N3CC(=O)Nc2ccccc2)cc1OC` (centres undefined) to `COc1ccc(C(=O)NC2CC3CCCC(C2)N3CC(=O)Nc2ccc(C)cc2)cc1OC` (centres undefined), the inhibition falls from 33.7% to 23.5%.

Going from `O=C(CN1C2CCCC1CC(NC(=O)c1ccccc1)C2)Nc1ccccc1` (centres undefined) to `COc1cccc(C(=O)NC2CC3CCCC(C2)N3CC(=O)Nc2ccccc2)c1` (centres undefined), the inhibition rises from 10.1% to 16.6%.

First: COc1ccc(NC(=O)CN2C3CCCC2CC(NC(=O)c2ccc(OC)cc2)C3)cc1 (centres undefined)
Second: COc1ccc(C(=O)NC2CC3CCCC(C2)N3CC(=O)Nc2ccc(F)cc2)cc1 (centres undefined)
The inhibition of the first is higher: -3.32% for the first, -4.57% for the second.

Compared with `COc1ccc(C(=O)NC2CC3CCCC(C2)N3CC(=O)Nc2ccccc2)cc1` (centres undefined), `COc1cc(OC)cc(C(=O)NC2CC3CCCC(C2)N3CC(=O)Nc2ccccc2)c1` (centres undefined) is higher in inhibition: 0.75% for the first, 12.4% for the second.

First: COc1ccc(NC(=O)CN2C3CCCC2CC(NC(=O)c2ccc4c(c2)OCO4)C3)cc1 (centres undefined)
Second: COc1ccc(NC(=O)CN2C3CCCC2CC(NC(=O)c2ccc(OC)c(OC)c2)C3)cc1 (centres undefined)
The inhibition of the first is lower: -0.217% for the first, 12.2% for the second.

For `COc1cc(C(=O)NC2CC3CCCC(C2)N3CC(=O)Nc2ccccc2Cl)cc(OC)c1OC` (centres undefined), the inhibition was 99.8% and 101%.
`COc1cc(C(=O)NC2CC3CCCC(C2)N3CC(=O)Nc2ccccc2)cc(OC)c1OC` (centres undefined) was tested, and the inhibition was 96.3% and 90.5%.

Source: PubChem BioAssay AID651919 (Sanford-Burnham Center for Chemical Genomics, 2012)
